Legend:
Assay in all cases: DAPPL (digital affinity profiling via proximity ligation, sequencing); 10 mM Tris-HCl pH 7.5, 50 mM NaCl, 1 mM DTT, 4% glycerol, room temperature, 30 min; GST-TFs on glutathione beads, 16-mer random dsDNA library, 0.1% formaldehyde crosslink after washing; high values mean tight binding
FLI1 = target: T1, FLI1 (Homo sapiens, UniProt Q01543 1-452); details: protein: recombinant; tags: N-terminal GST; dsDNA, one strand shown
T1 sequence: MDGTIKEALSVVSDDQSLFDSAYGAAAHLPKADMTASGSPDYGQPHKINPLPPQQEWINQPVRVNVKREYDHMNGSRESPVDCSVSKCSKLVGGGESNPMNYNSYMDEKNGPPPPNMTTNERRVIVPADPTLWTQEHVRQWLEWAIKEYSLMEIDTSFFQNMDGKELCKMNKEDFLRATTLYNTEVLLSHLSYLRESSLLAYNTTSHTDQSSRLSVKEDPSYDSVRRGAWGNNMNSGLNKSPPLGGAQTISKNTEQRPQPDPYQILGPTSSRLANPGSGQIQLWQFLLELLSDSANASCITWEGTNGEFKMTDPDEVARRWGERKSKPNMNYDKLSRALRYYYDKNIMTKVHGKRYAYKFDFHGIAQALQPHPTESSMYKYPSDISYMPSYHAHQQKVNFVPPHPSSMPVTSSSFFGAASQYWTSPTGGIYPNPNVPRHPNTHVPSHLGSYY
Method in brief: (§1)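 Sequencing on an Illumina NextSeq500 followed washing, crosslinking with 0.1% formaldehyde, proximity ligation (BsaI/T4 ligase, 1 h, 37 °C) and PCR amplification of pools that had been incubated for 30 min at room temperature with 200 nmole of a random double-stranded 16-mer DNA library in Tris/NaCl/DTT/glycerol buffer. Each pool held DNA-barcoded human transcription factors, expressed in yeast as GST fusions and captured on glutathione beads, plus a tag-only sample. Binding signal is a hexamer's read frequency for a factor divided by its frequency in the tag-only sample.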

ELK1 = target: T2, ELK1 (Homo sapiens, UniProt P19419 1-428); details: protein: recombinant; tags: N-terminal GST; dsDNA, one strand shown
T2 sequence: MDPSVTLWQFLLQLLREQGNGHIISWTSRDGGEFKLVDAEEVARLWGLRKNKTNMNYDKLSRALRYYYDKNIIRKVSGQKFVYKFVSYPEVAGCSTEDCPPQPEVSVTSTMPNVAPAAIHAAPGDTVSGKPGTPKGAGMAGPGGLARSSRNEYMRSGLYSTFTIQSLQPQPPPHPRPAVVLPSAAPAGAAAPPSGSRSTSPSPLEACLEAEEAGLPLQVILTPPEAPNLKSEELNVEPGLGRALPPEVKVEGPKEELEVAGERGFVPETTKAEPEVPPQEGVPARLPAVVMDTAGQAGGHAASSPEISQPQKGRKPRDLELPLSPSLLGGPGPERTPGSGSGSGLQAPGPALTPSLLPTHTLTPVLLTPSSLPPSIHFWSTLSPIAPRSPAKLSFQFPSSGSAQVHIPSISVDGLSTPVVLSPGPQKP
Method in brief: as §1

GABPA = target: T3, GABPA (Homo sapiens, UniProt Q06546 1-454); details: protein: recombinant; tags: N-terminal GST; dsDNA, one strand shown
T3 sequence: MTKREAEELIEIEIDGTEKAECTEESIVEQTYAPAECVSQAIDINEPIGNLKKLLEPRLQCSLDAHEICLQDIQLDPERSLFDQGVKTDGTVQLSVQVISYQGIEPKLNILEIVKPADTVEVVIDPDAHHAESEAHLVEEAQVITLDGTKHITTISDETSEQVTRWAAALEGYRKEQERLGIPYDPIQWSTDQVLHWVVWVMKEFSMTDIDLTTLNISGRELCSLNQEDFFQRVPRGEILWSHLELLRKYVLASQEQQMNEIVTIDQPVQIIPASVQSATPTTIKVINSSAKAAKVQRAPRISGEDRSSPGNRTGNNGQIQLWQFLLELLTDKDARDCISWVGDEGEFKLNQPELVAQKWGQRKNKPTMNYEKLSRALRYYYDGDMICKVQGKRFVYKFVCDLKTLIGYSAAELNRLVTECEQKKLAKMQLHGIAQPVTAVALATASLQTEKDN
Method in brief: as §1

ERG = target: T4, ERG (Homo sapiens, UniProt P11308 1-479); details: protein: recombinant; tags: N-terminal GST; dsDNA, one strand shown
T4 sequence: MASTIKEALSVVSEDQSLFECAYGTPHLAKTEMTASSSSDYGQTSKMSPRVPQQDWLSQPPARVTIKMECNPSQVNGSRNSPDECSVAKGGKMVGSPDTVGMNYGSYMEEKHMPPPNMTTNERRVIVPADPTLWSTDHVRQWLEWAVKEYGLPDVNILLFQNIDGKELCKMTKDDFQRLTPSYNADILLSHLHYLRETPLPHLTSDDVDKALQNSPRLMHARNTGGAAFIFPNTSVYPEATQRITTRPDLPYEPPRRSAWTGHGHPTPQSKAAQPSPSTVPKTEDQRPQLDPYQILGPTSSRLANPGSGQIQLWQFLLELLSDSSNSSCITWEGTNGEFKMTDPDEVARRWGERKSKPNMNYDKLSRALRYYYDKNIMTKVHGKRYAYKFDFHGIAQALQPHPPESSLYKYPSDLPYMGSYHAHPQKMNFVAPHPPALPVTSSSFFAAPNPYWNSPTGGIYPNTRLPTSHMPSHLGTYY
Method in brief: as §1

ELF1 = ELF1 (Homo sapiens, UniProt P32519 1-619); details: protein: recombinant; tags: N-terminal GST; dsDNA, one strand shown
ELF1, sequence (P32519 whole entry): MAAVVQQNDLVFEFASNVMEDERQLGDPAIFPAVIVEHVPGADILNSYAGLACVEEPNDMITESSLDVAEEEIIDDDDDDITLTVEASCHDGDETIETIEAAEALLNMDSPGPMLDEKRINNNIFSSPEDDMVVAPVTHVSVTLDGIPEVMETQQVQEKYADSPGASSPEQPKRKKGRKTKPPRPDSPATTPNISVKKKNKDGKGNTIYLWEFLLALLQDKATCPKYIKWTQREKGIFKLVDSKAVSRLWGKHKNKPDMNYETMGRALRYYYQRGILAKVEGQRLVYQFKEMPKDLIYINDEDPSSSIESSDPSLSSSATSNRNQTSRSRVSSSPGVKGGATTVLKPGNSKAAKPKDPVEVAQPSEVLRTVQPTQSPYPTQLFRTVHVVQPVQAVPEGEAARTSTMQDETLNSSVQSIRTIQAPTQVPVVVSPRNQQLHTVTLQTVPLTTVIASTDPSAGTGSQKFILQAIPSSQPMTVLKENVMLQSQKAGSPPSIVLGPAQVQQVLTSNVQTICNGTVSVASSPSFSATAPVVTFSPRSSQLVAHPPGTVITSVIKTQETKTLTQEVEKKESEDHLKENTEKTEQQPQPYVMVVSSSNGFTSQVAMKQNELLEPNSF
Method in brief: as §1

EHF = target: T5, EHF (Homo sapiens, UniProt Q9NZC4 1-300); details: protein: recombinant; tags: N-terminal GST; dsDNA, one strand shown
T5 sequence: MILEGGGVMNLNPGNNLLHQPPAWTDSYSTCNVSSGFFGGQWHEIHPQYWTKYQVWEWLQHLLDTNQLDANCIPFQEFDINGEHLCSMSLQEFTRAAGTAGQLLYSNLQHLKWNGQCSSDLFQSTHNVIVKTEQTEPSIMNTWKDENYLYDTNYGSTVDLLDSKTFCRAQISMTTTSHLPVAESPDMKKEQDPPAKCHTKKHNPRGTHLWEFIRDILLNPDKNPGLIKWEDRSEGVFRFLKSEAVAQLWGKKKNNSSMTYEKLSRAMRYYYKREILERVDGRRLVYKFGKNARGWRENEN
Method in brief: as §1

SPI1 = SPI1 (Homo sapiens, UniProt P17947 1-270); details: protein: recombinant; tags: N-terminal GST; dsDNA, one strand shown
Method in brief: as §1

SPIB = SPIB (Homo sapiens, UniProt Q01892 1-262); details: protein: recombinant; tags: N-terminal GST; dsDNA, one strand shown
SPIB, sequence (Q01892 whole entry): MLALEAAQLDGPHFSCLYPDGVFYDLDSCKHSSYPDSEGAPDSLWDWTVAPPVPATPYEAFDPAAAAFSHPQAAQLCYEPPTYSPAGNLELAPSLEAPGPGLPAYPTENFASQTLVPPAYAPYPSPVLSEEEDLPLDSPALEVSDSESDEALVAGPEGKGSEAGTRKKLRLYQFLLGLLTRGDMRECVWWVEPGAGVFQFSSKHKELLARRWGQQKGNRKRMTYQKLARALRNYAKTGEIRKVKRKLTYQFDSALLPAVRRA
Method in brief: as §1

ELK3 = target: T6, ELK3 (Homo sapiens, UniProt P41970 1-407); details: protein: recombinant; tags: N-terminal GST; dsDNA, one strand shown
T6 sequence: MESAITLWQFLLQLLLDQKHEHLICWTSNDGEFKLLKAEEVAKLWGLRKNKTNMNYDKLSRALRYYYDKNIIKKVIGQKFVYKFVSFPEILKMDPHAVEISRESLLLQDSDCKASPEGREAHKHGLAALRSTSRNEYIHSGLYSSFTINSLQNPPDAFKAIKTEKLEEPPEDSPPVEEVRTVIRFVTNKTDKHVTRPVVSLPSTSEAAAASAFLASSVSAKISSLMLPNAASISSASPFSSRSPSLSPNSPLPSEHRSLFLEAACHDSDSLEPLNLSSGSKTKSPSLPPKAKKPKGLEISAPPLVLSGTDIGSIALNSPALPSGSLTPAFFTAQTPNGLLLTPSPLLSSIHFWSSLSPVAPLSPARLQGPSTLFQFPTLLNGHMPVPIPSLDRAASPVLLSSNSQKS
Method in brief: as §1

FEV = target: T7, FEV (Homo sapiens, UniProt Q99581 1-238); details: protein: recombinant; tags: N-terminal GST; dsDNA, one strand shown
T7 sequence: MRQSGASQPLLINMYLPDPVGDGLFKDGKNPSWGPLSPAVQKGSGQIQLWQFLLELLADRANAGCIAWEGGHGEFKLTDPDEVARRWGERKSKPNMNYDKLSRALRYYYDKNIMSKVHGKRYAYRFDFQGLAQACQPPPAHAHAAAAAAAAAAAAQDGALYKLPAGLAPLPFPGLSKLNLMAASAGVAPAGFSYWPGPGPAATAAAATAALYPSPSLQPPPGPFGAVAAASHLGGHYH
Method in brief: as §1

ETV5 = ETV5 (Homo sapiens, UniProt P41161 1-510); details: protein: recombinant; tags: N-terminal GST; dsDNA, one strand shown
ETV5, sequence (P41161 whole entry): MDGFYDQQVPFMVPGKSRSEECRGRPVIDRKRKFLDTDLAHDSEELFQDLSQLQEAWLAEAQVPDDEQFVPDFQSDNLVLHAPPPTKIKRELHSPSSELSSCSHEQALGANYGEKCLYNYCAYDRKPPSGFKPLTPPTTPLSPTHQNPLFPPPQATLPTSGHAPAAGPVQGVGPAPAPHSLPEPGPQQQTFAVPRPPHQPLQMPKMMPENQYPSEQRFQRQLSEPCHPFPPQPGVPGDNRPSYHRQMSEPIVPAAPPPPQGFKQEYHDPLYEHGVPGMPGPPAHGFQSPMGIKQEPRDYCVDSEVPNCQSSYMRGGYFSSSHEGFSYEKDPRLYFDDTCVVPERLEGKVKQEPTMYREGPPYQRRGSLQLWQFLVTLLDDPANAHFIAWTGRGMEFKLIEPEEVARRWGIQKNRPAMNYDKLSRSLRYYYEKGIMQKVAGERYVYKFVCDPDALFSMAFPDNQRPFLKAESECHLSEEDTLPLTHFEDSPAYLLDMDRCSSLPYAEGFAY
Method in brief: as §1

HSF1 = HSF1 (Homo sapiens, UniProt Q00613 1-529); details: protein: recombinant; tags: N-terminal GST; chain copies: 3; dsDNA, one strand shown
HSF1, sequence (Q00613 whole entry): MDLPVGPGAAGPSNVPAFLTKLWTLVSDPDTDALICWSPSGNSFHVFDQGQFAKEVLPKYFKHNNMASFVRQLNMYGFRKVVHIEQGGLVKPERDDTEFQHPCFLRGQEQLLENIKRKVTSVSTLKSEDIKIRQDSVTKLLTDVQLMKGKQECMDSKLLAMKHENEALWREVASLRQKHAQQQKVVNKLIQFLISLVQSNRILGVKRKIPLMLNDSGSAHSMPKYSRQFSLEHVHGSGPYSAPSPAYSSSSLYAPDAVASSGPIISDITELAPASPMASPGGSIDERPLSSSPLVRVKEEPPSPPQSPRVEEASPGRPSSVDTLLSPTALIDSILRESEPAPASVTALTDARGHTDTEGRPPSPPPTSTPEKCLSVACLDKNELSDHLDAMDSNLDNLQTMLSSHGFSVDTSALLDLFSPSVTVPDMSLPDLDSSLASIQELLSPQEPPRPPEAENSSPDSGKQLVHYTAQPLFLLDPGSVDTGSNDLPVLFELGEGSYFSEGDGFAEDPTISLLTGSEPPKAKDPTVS
Method in brief: as §1

SPIC = target: T8, SPIC (Homo sapiens, UniProt Q8N5J4 1-248); details: protein: recombinant; tags: N-terminal GST; dsDNA, one strand shown
T8 sequence: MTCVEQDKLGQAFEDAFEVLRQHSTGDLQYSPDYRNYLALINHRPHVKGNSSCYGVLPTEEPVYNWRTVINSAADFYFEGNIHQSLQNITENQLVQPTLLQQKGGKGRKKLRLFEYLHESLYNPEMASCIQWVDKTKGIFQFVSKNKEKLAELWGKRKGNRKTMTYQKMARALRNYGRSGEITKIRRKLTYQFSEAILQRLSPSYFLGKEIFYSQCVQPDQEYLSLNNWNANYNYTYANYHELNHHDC
Method in brief: as §1

ELF4 = ELF4 (Homo sapiens, UniProt Q99607 1-663); details: protein: recombinant; tags: N-terminal GST; dsDNA, one strand shown
ELF4, sequence (Q99607 whole entry): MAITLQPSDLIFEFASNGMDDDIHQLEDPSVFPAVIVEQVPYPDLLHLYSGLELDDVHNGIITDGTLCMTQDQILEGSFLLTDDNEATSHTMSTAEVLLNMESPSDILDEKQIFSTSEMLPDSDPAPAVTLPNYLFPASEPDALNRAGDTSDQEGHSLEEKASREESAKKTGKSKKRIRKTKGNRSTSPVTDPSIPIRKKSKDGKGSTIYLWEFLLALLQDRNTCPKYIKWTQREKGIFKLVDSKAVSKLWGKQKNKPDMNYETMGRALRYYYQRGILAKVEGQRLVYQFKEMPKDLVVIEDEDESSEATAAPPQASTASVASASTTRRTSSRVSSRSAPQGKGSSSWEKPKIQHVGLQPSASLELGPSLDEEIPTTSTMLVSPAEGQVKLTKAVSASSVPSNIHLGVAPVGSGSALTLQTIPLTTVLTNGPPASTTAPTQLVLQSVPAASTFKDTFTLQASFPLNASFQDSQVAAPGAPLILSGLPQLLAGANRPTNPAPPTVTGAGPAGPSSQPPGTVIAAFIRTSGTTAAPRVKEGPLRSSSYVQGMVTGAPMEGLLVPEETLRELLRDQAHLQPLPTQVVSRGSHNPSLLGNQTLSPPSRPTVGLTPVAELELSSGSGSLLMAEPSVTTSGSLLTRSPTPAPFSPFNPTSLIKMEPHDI
Method in brief: as §1

ELK4 = target: T9, ELK4 (Homo sapiens, UniProt P28324-2 1-405); details: protein: recombinant; tags: N-terminal GST; dsDNA, one strand shown
T9 sequence: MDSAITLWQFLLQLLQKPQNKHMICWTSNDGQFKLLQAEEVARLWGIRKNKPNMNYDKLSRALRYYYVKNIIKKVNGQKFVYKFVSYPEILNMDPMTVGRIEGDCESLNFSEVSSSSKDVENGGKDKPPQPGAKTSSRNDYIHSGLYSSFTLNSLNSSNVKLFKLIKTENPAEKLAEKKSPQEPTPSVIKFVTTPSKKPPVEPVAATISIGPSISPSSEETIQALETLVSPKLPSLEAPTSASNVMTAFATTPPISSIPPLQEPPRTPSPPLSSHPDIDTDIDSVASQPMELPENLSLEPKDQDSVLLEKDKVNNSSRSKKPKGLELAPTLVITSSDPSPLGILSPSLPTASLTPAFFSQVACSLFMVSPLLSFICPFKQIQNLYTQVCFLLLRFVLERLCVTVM
Method in brief: as §1

ETV2 = target: T10, ETV2 (Homo sapiens, UniProt O00321 1-342); details: protein: recombinant; tags: N-terminal GST; dsDNA, one strand shown
T10 sequence: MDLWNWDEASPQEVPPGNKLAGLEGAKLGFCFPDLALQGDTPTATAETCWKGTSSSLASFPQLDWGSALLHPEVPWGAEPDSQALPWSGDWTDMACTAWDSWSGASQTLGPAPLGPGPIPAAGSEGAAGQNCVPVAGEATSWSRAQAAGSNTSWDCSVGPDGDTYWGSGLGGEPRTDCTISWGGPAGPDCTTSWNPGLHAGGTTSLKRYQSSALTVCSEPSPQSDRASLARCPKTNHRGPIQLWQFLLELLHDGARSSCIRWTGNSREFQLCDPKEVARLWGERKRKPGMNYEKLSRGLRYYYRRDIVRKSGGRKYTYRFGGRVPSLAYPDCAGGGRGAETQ
Method in brief: as §1

ELF3 = target: T11, ELF3 (Homo sapiens, UniProt P78545 1-371); details: protein: recombinant; tags: N-terminal GST; dsDNA, one strand shown
T11 sequence: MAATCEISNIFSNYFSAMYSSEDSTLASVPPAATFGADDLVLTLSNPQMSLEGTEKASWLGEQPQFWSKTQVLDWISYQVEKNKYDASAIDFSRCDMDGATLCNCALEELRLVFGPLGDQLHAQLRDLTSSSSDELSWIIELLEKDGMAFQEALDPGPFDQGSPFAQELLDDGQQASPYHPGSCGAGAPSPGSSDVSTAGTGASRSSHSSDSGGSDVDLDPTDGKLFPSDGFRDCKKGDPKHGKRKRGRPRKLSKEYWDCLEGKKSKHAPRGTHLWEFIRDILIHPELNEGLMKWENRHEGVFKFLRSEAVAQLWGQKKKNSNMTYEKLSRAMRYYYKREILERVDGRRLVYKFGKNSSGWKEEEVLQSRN
Method in brief: as §1

CRX = CRX (Homo sapiens, UniProt O43186 1-299); details: protein: recombinant; tags: N-terminal GST; dsDNA, one strand shown
CRX, sequence (O43186 whole entry): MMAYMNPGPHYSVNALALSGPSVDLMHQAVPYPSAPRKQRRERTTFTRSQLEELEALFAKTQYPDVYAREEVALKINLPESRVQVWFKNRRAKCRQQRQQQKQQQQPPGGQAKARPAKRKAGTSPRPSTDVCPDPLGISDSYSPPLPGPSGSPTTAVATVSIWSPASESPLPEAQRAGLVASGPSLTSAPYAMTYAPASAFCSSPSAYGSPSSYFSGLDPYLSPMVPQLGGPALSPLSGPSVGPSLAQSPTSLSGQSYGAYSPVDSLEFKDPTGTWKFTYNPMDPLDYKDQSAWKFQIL
Method in brief: as §1

ETV1 = ETV1 (Homo sapiens, UniProt P50549 1-477); details: protein: recombinant; tags: N-terminal GST; dsDNA, one strand shown
ETV1, sequence (P50549 whole entry): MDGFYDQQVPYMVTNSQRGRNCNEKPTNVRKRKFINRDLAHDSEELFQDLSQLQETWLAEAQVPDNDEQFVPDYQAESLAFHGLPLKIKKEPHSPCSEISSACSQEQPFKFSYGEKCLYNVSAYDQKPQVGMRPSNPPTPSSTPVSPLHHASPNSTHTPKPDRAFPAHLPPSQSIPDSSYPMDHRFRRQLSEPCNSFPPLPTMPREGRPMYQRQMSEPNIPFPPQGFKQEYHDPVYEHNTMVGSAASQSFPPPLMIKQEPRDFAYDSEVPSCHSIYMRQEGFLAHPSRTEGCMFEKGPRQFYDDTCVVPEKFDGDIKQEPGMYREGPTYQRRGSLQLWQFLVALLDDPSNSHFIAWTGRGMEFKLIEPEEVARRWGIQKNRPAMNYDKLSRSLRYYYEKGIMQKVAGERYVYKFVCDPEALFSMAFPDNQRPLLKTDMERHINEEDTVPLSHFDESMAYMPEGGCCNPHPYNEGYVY
Method in brief: as §1

## AACCTA
FLI1
  binding signal: 1.03 fold enrichment (6-mer frequency, TF over GST control)
ELK1
  binding signal: 1.08 fold enrichment (6-mer frequency, TF over GST control)
GABPA
  binding signal: 1.1 fold enrichment (6-mer frequency, TF over GST control)
ERG
  binding signal: 1.01 fold enrichment (6-mer frequency, TF over GST control)
ELF1
  binding signal: 1.1 fold enrichment (6-mer frequency, TF over GST control)
EHF
  binding signal: 1.11 fold enrichment (6-mer frequency, TF over GST control)
SPI1
  binding signal: 1.08 fold enrichment (6-mer frequency, TF over GST control)
SPIB
  binding signal: 1.1 fold enrichment (6-mer frequency, TF over GST control)
ELK3
  binding signal: 1.1 fold enrichment (6-mer frequency, TF over GST control)
FEV
  binding signal: 1.08 fold enrichment (6-mer frequency, TF over GST control)
ETV5
  binding signal: 1.03 fold enrichment (6-mer frequency, TF over GST control)
HSF1
  binding signal: 1.18 fold enrichment (6-mer frequency, TF over GST control)
SPIC
  binding signal: 1.03 fold enrichment (6-mer frequency, TF over GST control)
ELF4
  binding signal: 1.15 fold enrichment (6-mer frequency, TF over GST control)
ELK4
  binding signal: 1.07 fold enrichment (6-mer frequency, TF over GST control)
ETV2
  binding signal: 1.27 fold enrichment (6-mer frequency, TF over GST control)
ELF3
  binding signal: 1.16 fold enrichment (6-mer frequency, TF over GST control)
CRX
  binding signal: 1.2 fold enrichment (6-mer frequency, TF over GST control)
ETV1
  binding signal: 1.1 fold enrichment (6-mer frequency, TF over GST control)

Reference: PMC7862700, “An all-to-all approach to the identification of sequence-specific readers for epigenetic DNA modifications on cytosine”
